# A selection: hits, their analogues and other compounds. The true share with any hit is near 2.6%.
# TCR activator = activators of T cell receptors; primary human leukocytes, anti-CD3, IL-2 HTRF, 48 h; Potency, µM (top dose mostly 9.22 µM), for inactives: at the top dose activation of IL-2 secretion, hits mostly activators; 330,000 tested, under 10 active; AID 504894; further: % of control where 0% means no effect
#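 Primary human leukocytes were stimulated with a-CD3 beads plus compounds for 48 hr without co-stimulation; secreted IL-2 was quantified by HTRF using a-IL-2-K (europium cryptate) and a-IL-2-d2, excited at 320nm with acceptor emission read at 665nm.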
# A549 tox = kills or reduces viability of A549 cells in Nrf2 counter-screen; A549 ARE-Fluc cells, CellTiter-Fluor viability, 18-24 h; Potency, µM (top dose mostly 46 µM), inactives show at the top dose activity change, negative = cytotoxicity, most hits filed as inhibitors; actives 0.16% (n = 390,000); AID 504648; further: potency means the concentration at half of the fitted maximal effect; on the % scale 0 is the no-effect control and ±100 the full control effect
#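 A549 ARE_Fluc cells in 5% FBS OPTI-MEM were exposed to compounds in concentration-response for 18-24 h at 37 deg C. Viability was read by CellTiter-Fluor fluorescence (Ex 405/Em 525) after 30 min, before the luciferase read.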
# A-T KAP1 phos = potential ataxia-telangiectasia treatment; AID 485349; F2112 A-T fibroblasts, KAP-1 phosphorylation AlphaLISA; neocarzinostatin DNA damage 30 min before lysis; actives 0.19% (n = 320,000); Potency, µM (top dose mostly 57.5 µM), without a hit: at the highest dose activation, usual class: activators; further: potency means the concentration at half of the fitted maximal effect; % of control where 0% means no effect; nearly all actives have a fitted effect of over 45% in size
#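 hTERT-immortalized A-T patient fibroblasts (F2112), 500 cells/well in OPTI-MEM, 1% FBS, got compounds for 60 min, then NCS for 30 min at 37C. Lysates were then assayed for phospho-KAP-1 by AlphaLISA (anti-pKAP1 donor, anti-KAP1 acceptor beads), 6 hr at 25C.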
# Nrf2 block = Nrf2 pathway inhibition. A549 ARE-Fluc reporter, luciferase luminescence, 18-24 h. Potency, µM (titrated, usually from 46 µM), without a hit: at the top dose activity change, negative = inhibition, hits mostly inhibitors. actives 2.1% (n = 360,000). AID 504444; further: potency means the concentration at half of the fitted maximal effect; on the % scale 0 is the no-effect control and ±100 the full control effect; nearly all actives have a fitted effect of over 60% in size
#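 A549 ARE_Fluc cells, 5000/well, 5% FBS OPTI-MEM; compounds in dose-response, 18-24 h at 37 °C/5% CO2; CellTiter-Fluor viability read (Ex 405/Em 525), then BugLite luciferase luminescence = Nrf2 activity.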
# Nrf2 ARE act = activates Nrf2 signaling | AREc32 ARE-luciferase reporter (MCF7-derived line), luminescence, 24 h | AID 624171 | Potency, µM (doses to about 46.1 µM), inactives show top-dose activation, usual class: activators | actives 0.31% (n = 410,000); further: potency means the concentration at half of the fitted maximal effect; % of control where 0% means no effect; nearly all actives have a fitted effect of over 65% in size
#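 For detection, Steady-Glo was added and plates sat 30 min at RT; before that, AREc32_Fluc cells grown overnight in OPTI-MEM/5% FBS had been treated with 23 nL compound for 24 hr at 37 deg C.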
# CCT modulator = cytosolic chaperonin activity modulation | purified chaperonin ATPase assay, HTRF ADP detection, 30 min | activity change, % (test concentration not listed), hits read low | AID 651819 | actives 0.3% (n = 360,000); in the data active means activity change below about -30%; further: on the % scale 0 is the no-effect control and ±100 the full control effect
#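 First, chaperonin was dispensed at 40 nM or 20 nM final depending on batch activity. Next, compounds were pinned at 76 uM and ATP added at 10 uM. After 30 min at 37 °C, ADP detection reagents ran 30 min at ambient temperature.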
# * hit, by the source's call; ? = inconclusive; . = no result shown; [ ] = remark or other dose. Unless noted, the call rests on the fitted dose curve; in most records, active means well fitted curve in the direction sought with a large enough effect; inconclusive means small, poorly fitted or top-dose-only effect, or another doubt; inactive means no such curve, though single readings can be large; an effect the other way counts as inactive or inconclusive.
SMILES,TCR activator,A549 tox,A-T KAP1 phos,Nrf2 block,Nrf2 ARE act,CCT modulator
CCSC1=C(C#N)C(c2ccc(Cl)cc2)C2=C(CCCC2=O)N1 (stereo not given),-0.2%,?,-0.5%,20.6µM*,0.2%,-0.8
CN(CCc1nc2ccc(Cl)cc2[nH]1)Cc1nc(CC2CC2)no1,12.3%,-2.5%,-7.2%,0.0%,4.4%,-2.9
O=C(Nc1ccc(SC(F)F)cc1)c1cc(-c2ccncc2)nc2ccccc12,2.0%,-8.1%,3.4%,2.8%,-0.5%,1.2
COc1ccc(-c2ccc3ncnc(N(C)Cc4csc(C)n4)c3c2)cc1OC,.,-15.0%,.,3.66µM*,.,.
O=C(NCc1ccco1)c1ccc2c(c1)N(Cc1ccccc1F)C(=O)c1ccccc1S2=O (stereo not given),.,-14.3%,.,?,8.8%,.
CS(=O)(=O)Nc1ccc(N2CCN(c3ccc(C(F)(F)F)cn3)CC2)nc1,-4.1%,-7.5%,-2.0%,7.31µM*,-0.8%,0.4
CNC(=S)N1CCN(c2nc(-c3ccc(F)cc3)cs2)CC1,9.4%,0.0%,5.0%,?,1.0%,-1.2
COc1cc2oc3cc(C#Cc4ccc(N)cc4)ccc3c(=O)c2cc1OC,-5.4%,?,.,16.4µM*,0.0%,-0.5
Cc1ccc(/C=C/C(=O)c2c(C)cc(C)[nH]c2=O)cc1,0.7%,-11.1%,6.8%,.,27.8%,-1.5
CC(=O)Oc1cc2c(c3ccccc13)CCC2=O,-8.6%,0.3%,.,-1.1%,12.6µM*,0.6
CCSc1ncc(Cl)c(C(=O)N(Cc2ccccc2)Cc2ccco2)n1,.,-0.2%,.,?,0.4%,.
COc1cc(CNc2ncnc3c2[nH]c2ccc(C)cc23)cc(OC)c1,-2.0%,-20.0%,-23.1%,14.6µM*,6.8%,-1.5
Cc1cc2nc(-c3ccccc3)c(Cc3ccccc3)n2c(C)c1Br,.,.,.,.,?,-0.4
COc1cccc(NC(=O)Nc2cc(C(=O)NC(C)C)ccc2N2CC3CC(C2)c2cccc(=O)n2C3)c1 (stereo not given),-28.6%,-1.7%,-1.7%,0.4%,0.1%,0.3
COc1cc2oc3ccc(C#Cc4ccc(N)cc4)cc3c(=O)c2cc1OC,3.8%,-11.9%,.,14.6µM*,4.8%,-0.3
CC(=O)C1CCC2C3CCC4=CC(=O)CCC4(C)C3(Br)C(=O)CC12C (stereo not given),-1.1%,-4.5%,.,0.8%,0.7%,-0.9
COc1ccccc1C(=O)Nc1nc2ccccc2[nH]1,0.2%,2.3%,8.2%,?,-2.1%,-1.6
CCC(=O)C1=C(c2ccc(OC)c(OC)c2)N(C(=O)CC)n2c(CC)nnc2S1,.,-7.6%,.,23.1µM*,7.9%,.
CC(C)(C)c1csc(NC(=O)c2ccncc2)n1,-3.6%,-17.1%,-0.2%,16.4µM*,3.3%,-5.7
COc1cc(/C=N/Nc2snc(SC)c2C#N)cc(OC)c1OC,-7.6%,-26.1%,-2.6%,4.61µM*,3.1%,1.6
Cc1ccc(S(=O)(=O)N2CCCCC2)cc1NC(=O)CSc1nncn1-c1ccccc1,8.7%,-1.9%,1.9%,18.4µM*,1.6%,1.7
CCCSC1=N/C(=C\C=C\c2ccco2)C(=O)S1,-3.7%,-3.7%,-5.7%,5.6%,10µM*,-4.2
Cc1cccc(Nc2nc(N)c([N+](=O)[O-])c(N3CCC(C)CC3)n2)c1,-1.2%[46.1 µM],?,4.9%,18.4µM*,0.2%,-3.9
C=CCc1ccccc1OCC(=O)NNC(=S)NCc1ccccc1,-4.5%,-0.2%,-2.2%,-6.9%,0.0%,-33.5*
CC(=NNC(=S)N1CCCC1)c1ccccn1,.,.,.,.,?,-2.3

# Assay outcomes as filed in PubChem BioAssay.
